High-throughput results deposited in PubChem by Broad Institute.
In the library only some 2.2% were active in any assay of this set; here they are far more common.
PGC1a acetyl inh = lowers PGC1a acetylation signal in U2OS cells | AlphaScreen anti-acetyl-lysine; with virally co-expressed GCN5 acetyltransferase | inhibition, % at 15.6 µM | actives 0.17% (n = 350,000) | AID 651687;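 active = every replicate shows inhibition of at least 40%; inconclusive = mean inhibition at least 40% but some replicate below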
DENV2 CPE rescue = DENV2-induced cell death inhibition; CPE inhibition, % at 9.99 µM; DENV2-infected cells, cytopathic effect rescue, plate reader; actives 1.7% (n = 350,000); in the data active = CPE inhibition above about 20%, passing the limit was not always enough; inconclusive = no clear call, values can overlap the other calls; tested in BHK-21 cells
PvdQ acylase = blocks Pseudomonas aeruginosa PvdQ acylase activity; purified PvdQ acylase, fluorescence plate reader; inhibition, % at 10 µM; actives 0.063% (n = 340,000); in the data active = inhibition above about 30%, passing the limit was not always enough; inconclusive = no clear call, values can overlap the other calls
Statin myotox sup = suppression of simvastatin myotoxicity; C2C12 myotubes + simvastatin, ATP luminescence, 48 h; scaled: DMSO 0, geranylgeraniol control 100; rescue of ATP level, % at 7.49 µM; actives 0.78% (n = 330,000); AID 602340;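 active = mean ATP rescue above about 67%, or every replicate alone reaching that limit, limit read from the data, passing the limit was not always enough; inconclusive = no clear call, values can overlap the other calls; inactive = mean under the limit and some replicate under it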;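 note: myotubes were challenged with 10 µM simvastatin during compound exposure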
miR-122 sensor = inhibitors of miR-122 in Huh7 cells | actives 0.3% (n = 340,000) | AID 602342 | activation (reporter increase), % at 12.5 µM | Huh7 miR-122 Renilla luciferase sensor, 48 h; neutral wells = 0, positive control = 100;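 active = mean replicate activation score at least 90 and every replicate individually at or above 90; inconclusive = only one of the two criteria met; inactive = neither criterion met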;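 note: higher luciferase means less miR-122 activity so hits act as miR-122 inhibitors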
Hits are given with their value; – = inactive; ? = inconclusive; · = not tested or not shown.

SMILES | PGC1a acetyl inh | DENV2 CPE rescue | PvdQ acylase | Statin myotox sup | miR-122 sensor
CCOC(=O)c1cc(S(=O)(=O)N2CCc3ccccc32)cn1C | – | 39 | – | – | –
CC(C)NC(=O)N1[C@@H](CO)[C@@H](c2ccccc2)C12CN(Cc1ccccc1)C2 | – | 28 | · | · | ·
CCC(=O)N1[C@H](CO)[C@H](c2ccccc2)[C@H]1CN(CC1CCC1)S(C)(=O)=O | · | – | · | · | ·
C[C@H]1CCCCO[C@H](CN(C)C(=O)Nc2ccc(F)cc2)[C@@H](C)CN([C@@H](C)CO)C(=O)c2cc(NS(=O)(=O)c3ccc(F)cc3)ccc2O1 | – | 27 | · | · | –
O=C(CCc1nc2ccccc2c(=O)[nH]1)N1CCN(c2ccccc2Cl)CC1 | – | – | – | – | –
CCCNC(=O)N(C)C[C@@H]1Oc2cc(C#CC(C)(C)O)ccc2S(=O)(=O)N([C@@H](C)CO)C[C@@H]1C | – | – | · | – | –
CCCNC(=O)N1[C@H](CO)[C@@H](c2ccccc2)[C@@H]1CNC(=O)c1ccc(F)cc1 | – | · | · | – | –
Cc1noc(/C=C/N(C)C)c1S(=O)(=O)N(C)CC(=O)NC1CCCCC1 | 43 | · | – | · | –
CCCCN1C(=O)C(CC(=O)NCC)SC1=Nc1ccccc1 (stereo not given) | – | · | – | 158.8 | –
COCC(=O)N1[C@@H](CO)[C@@H](c2ccccc2)C12CN(C(=O)c1ccc(F)cc1)C2 | – | – | · | · | ·
CC(C)CC#Cc1ccc2c(c1)O[C@@H](CN(C)C(=O)Nc1ccccc1F)[C@H](C)CN([C@H](C)CO)S2(=O)=O | – | – | · | – | –
COc1cc(NC(=O)[C@@H](Cc2ccccc2)NC(=O)[C@H]2O[C@@H](n3ccc(=O)[nH]c3=O)[C@H](O)[C@@H]2O)cc(OC)c1OC | · | 43 | · | · | ·
O=C(Nc1ccc2c(c1)[C@@H]1C[C@H](CC(=O)N3CCCCC3)O[C@H](CO)[C@@H]1O2)c1ccc2c(c1)OCO2 | – | – | · | – | –
C[C@H](CO)N1C[C@H](C)[C@H](CN(C)C(=O)Nc2ccccc2)Oc2ccc(NC(=O)Cn3cnnn3)cc2C1=O | – | – | · | · | –
CN(Cc1ccccc1)c1ccc(S(=O)(=O)N2CCOCC2)cn1 | – | · | – | · | –
C[C@@H]1CCCCO[C@H](CN(C)CC2CCCCC2)[C@@H](C)CN([C@H](C)CO)C(=O)c2cc(NS(=O)(=O)c3ccc(Cl)cc3)ccc2O1 | – | – | · | · | –
Cc1ccc(-c2nn(Cc3ccccc3)cc2/C=C/C(=O)O)cc1C | – | · | – | 86 | –
COCCN(C[C@@H]1N[C@@H](CO)[C@H]1c1ccc(-c2cccnc2)cc1)C(C)=O | – | 30 | · | – | –
COc1ccc(NC(=O)N(C)C[C@@H]2Oc3ccc(NC(=O)Nc4ccc5c(c4)OCO5)cc3CC(=O)N([C@H](C)CO)C[C@H]2C)cc1 | – | – | · | – | –
C[C@@H]1CN([C@H](C)CO)C(=O)c2cccc(NC(=O)c3cnccn3)c2O[C@H]1CN(C)Cc1ccc(-c2ccccc2)cc1 | – | – | · | – | –
Cc1cc(NC(=O)CSc2ccc3nnc(CCNS(=O)(=O)c4ccccc4)n3n2)no1 | – | – | – | 86 | –
CCOC(=O)c1ccc(NC(=O)N2CCCCC2)cc1 | – | · | – | 137 | –
O=C(OCc1nnc(-c2ccccc2)o1)c1ccc2c(c1)OCCO2 | – | · | – | – | –
CCOc1ccc(CC(=O)N/N=C(\C)c2cccnc2)cc1OCC | · | 78.4 | – | – | –
O=C(CC1CC1)Nc1ccc2c(c1)[C@@H]1C[C@@H](CC(=O)N3CCCCC3)O[C@H](CO)[C@@H]1O2 | – | – | · | – | –
SMILES | PGC1a acetyl inh | DENV2 CPE rescue | PvdQ acylase | Statin myotox sup | miR-122 sensor
CC(=O)Oc1cccc(C(=O)Nc2ccccc2C(=O)N2CCCC2)c1 | – | – | – | – | –
COc1cc(OC)c(S(=O)(=O)Nc2ccccc2N2CCCCC2)cc1NC(C)=O | – | – | – | – | –
C[C@H]1CN([C@@H](C)CO)C(=O)c2cc(NS(=O)(=O)c3ccc(Cl)cc3)ccc2O[C@@H]1CN(C)C | – | – | · | – | –
Cc1ccc(S(=O)(=O)Nc2cccc3c2O[C@@H](CN(C)C)[C@H](C)CN([C@@H](C)CO)C3=O)cc1 | – | – | · | – | –
Cc1nn(-c2cc(N3CCCCCC3)ccc2[N+](=O)[O-])c(=O)c2ccccc12 | – | · | – | 109.5 | –
O=C(c1cn(Cc2ccccc2)nc1-c1ccc(Cl)cc1)N1CCN(c2ccccn2)CC1 | – | – | – | – | 120
Cc1noc(C)c1NC(=O)Nc1ccc2c(c1)C(=O)N([C@@H](C)CO)C[C@@H](C)[C@@H](CN(C)C(=O)Nc1ccccc1)OCCCC[C@H](C)O2 | – | – | · | – | –
C[C@@H]1CN([C@H](C)CO)C(=O)Cc2cc(NC(=O)CCCCCC(=O)Nc3ccccc3N)ccc2O[C@H]1CN(C)Cc1ccc(-c2ccccc2)cc1 | – | ? | · | 135 | –
CC(=O)Nc1nonc1-n1nnc(C(=O)NCc2ccccc2)c1C | · | · | – | – | 266
CO[C@@H]1CN(C)C(=O)c2ccc(NC(=O)C3CC3)cc2OC[C@H](C)N(CCc2ccccc2)C[C@@H]1C | – | – | · | – | –
C[C@@H]1CCCCO[C@H](CN(C)Cc2ccc3c(c2)OCO3)[C@@H](C)CN([C@@H](C)CO)C(=O)c2cc(NC(=O)Nc3ccc(C(F)(F)F)cc3)ccc2O1 | 53 | – | · | · | –
O=C(N[C@H]1CC[C@H](CCNS(=O)(=O)c2ccc(Cl)cc2)O[C@@H]1CO)c1cnccn1 | – | 49.0 | · | – | ·
CCCN1C[C@H](C)[C@@H](OC)CN(C)C(=O)c2cc(NC(=O)C3CCOCC3)ccc2OC[C@H]1C | – | – | · | – | –
C[C@@H]1CN([C@@H](C)CO)C(=O)c2cccc(NC(=O)Nc3ccc4c(c3)OCO4)c2O[C@@H]1CN(C)C(=O)Nc1cccc2ccccc12 | – | – | · | – | –
CCCC(=O)Nc1ccc2c(c1)C(=O)N(C)C[C@H](OC)[C@H](C)CN(CCC(F)(F)F)[C@@H](C)CO2 | – | 22.5 | · | – | ·
CCOC(=O)[C@]12CCCC=C1N(Cc1ccco1)C(=O)[C@H](CC(=O)N1CCC(c3ccccc3)CC1)C2 | · | 38 | · | · | ·
COc1ccc(CN(C)C[C@@H]2Oc3ccc(NC(=O)Nc4ccc(C(F)(F)F)cc4)cc3C(=O)N([C@H](C)CO)C[C@@H]2C)cc1 | – | 28.6 | · | – | –
COC(=O)c1c(F)c(F)c(N2CCOCC2)c(F)c1F | – | · | – | – | –
O=C(Cc1ccccc1)N[C@@H]1CC[C@@H](CC(=O)N2CCOCC2)O[C@@H]1CO | – | – | · | – | ·
Fc1ccccc1NC(=S)Nn1cnnc1 | – | 44 | – | – | ·
CC1CN/C(=C\C(=O)c2ccc(Cl)cc2)C(=O)N1 (stereo not given) | – | · | – | 87.8 | –
COc1ccc(C2NC(=O)NC(C)=C2C(=O)Nc2cccc(C)c2C)cc1 (stereo not given) | – | 60 | – | – | –
COc1cccc(C(=O)CC(C#N)c2ccc(F)cc2)c1 (stereo not given) | – | · | 69 | – | –
COC(=O)c1ccccc1NC(=O)c1ccccc1OC | – | · | – | 123.6 | –
O=C(O)c1cc(=O)c2c(OCC(O)COc3cccc4oc(C(=O)O)cc(=O)c34)cccc2o1 | – | 26 | – | – | –
CCCCN1C(=O)C(CC(=O)NC2CC2)CC(C(=O)N(CC)CC)=C1C (stereo not given) | – | 23 | · | – | –
CC(C)NC(=O)N(C)C[C@@H]1Oc2ccc(NC(=O)CCC(F)(F)F)cc2C(=O)N([C@@H](C)CO)C[C@@H]1C | – | – | · | – | –
Cc1c(N(C)C)c(=O)n(-c2ccccc2)n1C | – | 51 | – | – | –
